This note sets out measurements from PubChem BioAssay (Tox21).

Assay [1] can be described thus: qHTS assay to identify aromatase inhibitors - cell viability counter screen (AID 743084).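 Further: cells stimulated with testosterone during compound exposure; nearly all actives have a fitted effect of over 55% in size.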 Further: potency means the concentration at half of the fitted maximal effect. Background: In qHTS, concentration-response curves come from the screen itself.
The target of assay [2] is Aryl hydrocarbon receptor (Homo sapiens) (UniProt P35869). Briefly: qHTS assay to identify small molecule that activate the aryl hydrocarbon receptor (AhR) signaling pathway (AID 743085). Further: nearly all actives have a fitted effect of over 15% in size. Further: potency means the concentration at half of the fitted maximal effect.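 On activation: HG2L7.5c1 human HepG2 liver cells with stably integrated DRE-driven firefly reporter; series mostly up to about 70 µM.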 The procedure, abridged:
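Reporter assay in engineered HepG2 line HG2L7.5c1, whose plasmid carries twenty dioxin responsive elements upstream of firefly luciferase. Treatment lasted 24 h at 37C; ONE-Glo luminescence gauged induction.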

For assay [3], the target named is Peroxisome proliferator-activated receptor gamma (Homo sapiens) (UniProt P37231). The assay is described as follows: qHTS assay to identify small molecule antagonists of the peroxisome proliferator-activated receptor gamma (PPARg) signaling pathway (AID 743191; calls by dose curve; further: series mostly up to about 63 µM; nearly all actives have a fitted effect of over 30% in size). Put shortly:
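GeneBLAzer PPARg UAS-bla HEK293H cells carrying a UAS-driven beta-lactamase reporter were plated at 3000 cells/well, preincubated 5 h at 37C, then given compound for 17 h at 37C; LiveBLAzer B/G FRET substrate was read after 1 h at room temperature.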

The nature of assay [4]: qHTS assay to identify small molecule antagonists of the peroxisome proliferator-activated receptor gamma (PPARg) signaling pathway - cell viability counter screen (AID 743194). Further: nearly all actives have a fitted effect of over 55% in size. The procedure, abridged: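 PPARg-UAS-bla HEK293H cells were plated, rested 5 h at 37 C, then treated with compounds plus rosiglitazone (50 nM final) for 17 h at 37 C; viability was then read by CellTiter-Glo luminescence after 30 min at room temperature.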

Assay [5] can be described thus: qHTS assay for small molecule agonists of the antioxidant response element (ARE) signaling pathway (AID 743202; active means well fitted activation curve with a large enough effect in the signal ratio in the repeat runs, not every such curve was filed as active; the % refers to the signal ratio; further: potency means the concentration at half of the fitted maximal effect). The procedure, abridged:
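Compounds delivered in DMSO to ARE-bla HepG2 cells (2,000 cells/well, pre-incubated 5 h) and left 16 h at 37 C. LiveBLAzer B/G FRET substrate then added for 2 h at RT before fluorescence reading.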

A short description of assay [6]: qHTS assay for small molecule agonists of the antioxidant response element (ARE) signaling pathway - cell viability counter screen (AID 743203; calls by dose curve; further: nearly all actives have a fitted effect of over 55% in size). The procedure, abridged:
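Compounds in DMSO were pinned onto ARE-bla HepG2 cells plated 5 hrs earlier at 2,000 cells/well. Sixteen hours later at 37C/5% CO2, CellTiter-Glo was added and luminescence measured after 30 min at room temperature.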

Assay [7] in a line: qHTS assay for small molecule activators of the heat shock response signaling pathway - cell viability counter screen (AID 743209). Further: nearly all actives have a fitted effect of over 50% in size. Further: potency means the concentration at half of the fitted maximal effect. The procedure, abridged:
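Counter screen for cytotoxicity in HeLa HSE-bla reporter cells. Treatment was 5 h at 37 C; viability was detected by luminescent ATP assay (CellTiter-Glo) in the same wells as the beta-lactamase read.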

The nature of assay [8]: qHTS assay for small molecule activators of the heat shock response signaling pathway (AID 743210; active means well fitted activation curve with a large enough effect in the signal ratio in the repeat runs, with a control signal flat, not every such curve was filed as active; the % refers to the signal ratio;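 further: HeLa cells with beta-lactamase reporter driven by heat shock elements; series mostly up to about 63 µM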). Put shortly: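 Reporter gene assay: HeLa cells stably bearing an HSE-bla construct, compound treatment 5 h at 37 C, LiveBLAzer substrate 2.5 h at RT, fluorescence intensity.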
Assay [9] has as its target Peroxisome proliferator-activated receptor delta (Homo sapiens) (UniProt Q03181). Briefly: qHTS assay to identify small molecule agonists of the peroxisome proliferator-activated receptor delta (PPARd) signaling pathway (AID 743212; calls by dose curve). The procedure, abridged:
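A PPARd-bla HEK293H line with beta-lactamase under an Upstream Activator Sequence is treated with compounds at 37 C. Substrate loading for 2 h at room temperature precedes the fluorescence measurement.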

Assay [10] shares this target. The assay is described as follows: qHTS assay to identify small molecule antagonists of the peroxisome proliferator-activated receptor delta (PPARd) signaling pathway (AID 743215; active means well fitted inhibition curve with a large enough effect in the signal ratio in the repeat runs, not every such curve was filed as active; the % refers to the signal ratio;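 further: cells stimulated with agonist L165041 at 300 nM final during compound exposure; series mostly up to about 62 µM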). Put shortly:
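With L165041 present at 300 nM final, compounds were incubated 17 h at 37 C on PPARd UAS-bla HEK293H cells. A FRET-based beta-lactamase substrate was then applied for 2 h at room temperature and fluorescence intensity recorded.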

Assay [11] deals with Bile acid receptor (Homo sapiens) (UniProt Q96RI1). Briefly: qHTS assay to identify small molecule antagonists of the farnesoid-X-receptor (FXR) signaling pathway (AID 743217; active means well fitted inhibition curve with a large enough effect in the signal ratio in the repeat runs, not every such curve was filed as active; the % refers to the signal ratio). Put shortly: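 In this cell-based antagonist screen, inhibition of CDCA-driven (50 uM final) UAS-beta-lactamase expression in HEK 293T cells was measured by FRET fluorescence following 16 h compound exposure at 37 °C.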

The target is the same in assay [12]. The assay is described as follows: qHTS assay to identify small molecule agonists of the farnesoid-X-receptor (FXR) signaling pathway (AID 743220; active means well fitted activation curve with a large enough effect in the signal ratio in the repeat runs, not every such curve was filed as active; the % refers to the signal ratio). The procedure, abridged:
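Beta-lactamase reporter under UAS control in GeneBLAzer FXR HEK 293T cells (5000/well) measured with LiveBLAzer FRET substrate after 2 h at room temperature. Compound exposure lasted 16 h at 37C.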

Assay [13] can be described thus: qHTS assay to identify small molecule antagonists of the farnesoid-X-receptor (FXR) signaling pathway - cell viability counter screen (AID 743221; active means well fitted cell-killing curve with a large enough effect in the repeat runs, not every such curve was filed as active; further: nearly all actives have a fitted effect of over 50% in size). Put shortly: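 CellTiter-Glo, 30 min RT, luminescence; same wells as the LiveBLAzer FRET read. Cells: FXR-UAS-bla HEK 293T. Treatment: compound with chenodeoxycholic acid 50 uM final, 16 h at 37 C.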
For assay [14], the target named is Vitamin D3 receptor (Homo sapiens) (UniProt P11473). The assay is described as follows: qHTS assay to identify small molecule antagonists of the vitamin D receptor (VDR) signaling pathway (AID 743223; active means well fitted inhibition curve with a large enough effect in the signal ratio in the repeat runs, not every such curve was filed as active; the % refers to the signal ratio). Put shortly:
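After VDR-bla cells are plated and left 4 h at 37C, DMSO-dissolved compounds and 3 nM (final) calcitriol agonist are added. Incubation continues 16 h at 37C; FRET beta-lactamase substrate then develops 2 h at room temperature.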

A short description of assay [15]: qHTS assay to identify small molecule agonists of the peroxisome proliferator-activated receptor delta (PPARd) signaling pathway - cell viability counter screen (AID 743211). Further: nearly all actives have a fitted effect of over 55% in size. Further: potency means the concentration at half of the fitted maximal effect. The procedure, abridged: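 Multiplexed format: after the 2 h room-temperature LiveBLAzer B/G FRET step, CellTiter-Glo was added to the same wells. Luminescence after 30 min gave cell viability; compound exposure was 17 h at 37C.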

A short description of assay [16]: qHTS assay to identify small molecule antagonists of the peroxisome proliferator-activated receptor delta (PPARd) signaling pathway - cell viability counter screen (AID 743213). Further: nearly all actives have a fitted effect of over 50% in size. Further: potency means the concentration at half of the fitted maximal effect. The procedure, abridged:
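PPARd-bla HEK293H cells (3000/well) got compound plus 300 nM L165041 agonist for 17 h at 37 C. Viability in the same wells came from CellTiter-Glo luminescence after 30 min at room temperature.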

Assay [17] is described as follows: qHTS assay to identify small molecule that activate the aryl hydrocarbon receptor (AhR) signaling pathway - cell viability counter screen (AID 743086).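 Further: HepG2 liver cells carrying the AhR DRE luciferase reporter; series mostly up to about 70 µM; nearly all actives have a fitted effect of over 45% in size.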 The procedure, abridged:
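HepG2-AhR-luc (HG2L7.5c1) cells, 4000/well, were preincubated 5 h at 37C, exposed to compound in qHTS format for 24 hr at 37C, then given CellTiter-Fluor for 30 min; viability was read as fluorescence in the reporter wells.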

Assay [18] is described as follows: qHTS assay to identify small molecule agonists of the farnesoid-X-receptor (FXR) signaling pathway - cell viability counter screen (AID 743218). Further: nearly all actives have a fitted effect of over 45% in size. Further: potency means the concentration at half of the fitted maximal effect. The procedure, abridged: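 After 16 h at 37 C with test compounds, FXR-bla HEK 293T cells were given LiveBLAzer B/G substrate for 2 h at RT and then CellTiter-Glo; luminescence was taken after 30 min.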
The target of assay [19] is Peroxisome proliferator-activated receptor gamma (Homo sapiens) (UniProt P37231). The assay is described as follows: qHTS assay to identify small molecule agonists of the peroxisome proliferator-activated receptor gamma (PPARg) signaling pathway (AID 743094; active means well fitted activation curve with a large enough effect in the signal ratio in the repeat runs, not every such curve was filed as active; the % refers to the signal ratio). Put shortly: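 Following 5 h plating at 37C, PPARg-bla HEK293H cells receive compound or DMSO for 17 h; fluorescence intensity is recorded after LiveBLAzer B/G loading for 1 h at room temperature.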

Assay [20] addresses Vitamin D3 receptor (Homo sapiens) (UniProt P11473). Briefly: qHTS assay to identify small molecule agonists of the vitamin D receptor (VDR) signaling pathway (AID 743222; calls by dose curve). Put shortly:
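VDR-bla cells were seeded, left 4 h, treated with compounds in DMSO for 16 h, incubated 2 h at RT with B/G FRET substrate, and read for fluorescence.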

Where “and” joins values, the source holds several entries; their conditions need not be identical. Equal entries are not always repeated. Results filed as inconclusive are left out. Calls of active or inactive are those of the source. Unless noted, the call rests on the fitted dose curve; in most records, active means well fitted curve in the direction sought with a large enough effect in the repeat runs; inconclusive means weak or mixed curves; inactive means no such curve, though single readings can be large; an effect the other way counts as inactive or inconclusive.

Chain of Peroxisome proliferator-activated receptor delta (Homo sapiens) (Q03181 whole entry, looked up): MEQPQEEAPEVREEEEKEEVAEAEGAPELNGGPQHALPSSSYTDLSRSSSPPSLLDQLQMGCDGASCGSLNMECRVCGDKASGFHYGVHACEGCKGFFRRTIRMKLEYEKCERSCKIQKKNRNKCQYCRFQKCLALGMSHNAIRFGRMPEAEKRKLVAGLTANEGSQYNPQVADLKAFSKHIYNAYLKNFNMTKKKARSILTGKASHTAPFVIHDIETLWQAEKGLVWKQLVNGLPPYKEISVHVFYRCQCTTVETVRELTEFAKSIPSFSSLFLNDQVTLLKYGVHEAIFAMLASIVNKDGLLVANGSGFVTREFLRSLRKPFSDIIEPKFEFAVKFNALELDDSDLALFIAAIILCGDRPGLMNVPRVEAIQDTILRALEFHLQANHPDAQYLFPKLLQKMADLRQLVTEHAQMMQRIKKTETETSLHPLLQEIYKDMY
Chain of Bile acid receptor (Homo sapiens) (Q96RI1 whole entry, looked up): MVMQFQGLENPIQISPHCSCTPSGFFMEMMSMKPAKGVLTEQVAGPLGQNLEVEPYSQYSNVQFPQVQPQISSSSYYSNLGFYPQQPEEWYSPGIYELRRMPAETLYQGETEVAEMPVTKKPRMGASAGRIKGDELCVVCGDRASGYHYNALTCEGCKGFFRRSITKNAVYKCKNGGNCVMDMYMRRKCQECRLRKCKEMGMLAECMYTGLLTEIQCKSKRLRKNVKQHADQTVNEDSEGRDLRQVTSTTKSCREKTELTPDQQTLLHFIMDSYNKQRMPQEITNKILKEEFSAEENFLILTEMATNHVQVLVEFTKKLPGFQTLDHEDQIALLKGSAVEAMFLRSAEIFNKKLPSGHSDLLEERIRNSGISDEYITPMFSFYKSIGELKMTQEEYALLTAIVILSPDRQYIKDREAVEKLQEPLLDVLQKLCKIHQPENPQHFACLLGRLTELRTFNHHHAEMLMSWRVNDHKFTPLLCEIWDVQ
Chain of Vitamin D3 receptor (Homo sapiens) (P11473 whole entry, looked up): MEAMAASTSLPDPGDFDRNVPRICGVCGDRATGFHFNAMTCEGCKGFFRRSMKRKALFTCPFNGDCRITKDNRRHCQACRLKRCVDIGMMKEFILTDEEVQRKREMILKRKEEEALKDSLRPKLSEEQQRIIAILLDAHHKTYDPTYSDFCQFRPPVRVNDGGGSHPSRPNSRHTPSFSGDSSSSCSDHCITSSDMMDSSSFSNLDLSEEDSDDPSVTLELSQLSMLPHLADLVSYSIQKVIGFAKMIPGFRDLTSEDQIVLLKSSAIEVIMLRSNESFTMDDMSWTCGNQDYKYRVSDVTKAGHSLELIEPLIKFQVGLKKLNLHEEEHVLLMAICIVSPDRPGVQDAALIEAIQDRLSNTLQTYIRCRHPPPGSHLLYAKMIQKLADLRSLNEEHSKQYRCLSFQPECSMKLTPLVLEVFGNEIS
Chain of Aryl hydrocarbon receptor (Homo sapiens) (P35869 whole entry, looked up): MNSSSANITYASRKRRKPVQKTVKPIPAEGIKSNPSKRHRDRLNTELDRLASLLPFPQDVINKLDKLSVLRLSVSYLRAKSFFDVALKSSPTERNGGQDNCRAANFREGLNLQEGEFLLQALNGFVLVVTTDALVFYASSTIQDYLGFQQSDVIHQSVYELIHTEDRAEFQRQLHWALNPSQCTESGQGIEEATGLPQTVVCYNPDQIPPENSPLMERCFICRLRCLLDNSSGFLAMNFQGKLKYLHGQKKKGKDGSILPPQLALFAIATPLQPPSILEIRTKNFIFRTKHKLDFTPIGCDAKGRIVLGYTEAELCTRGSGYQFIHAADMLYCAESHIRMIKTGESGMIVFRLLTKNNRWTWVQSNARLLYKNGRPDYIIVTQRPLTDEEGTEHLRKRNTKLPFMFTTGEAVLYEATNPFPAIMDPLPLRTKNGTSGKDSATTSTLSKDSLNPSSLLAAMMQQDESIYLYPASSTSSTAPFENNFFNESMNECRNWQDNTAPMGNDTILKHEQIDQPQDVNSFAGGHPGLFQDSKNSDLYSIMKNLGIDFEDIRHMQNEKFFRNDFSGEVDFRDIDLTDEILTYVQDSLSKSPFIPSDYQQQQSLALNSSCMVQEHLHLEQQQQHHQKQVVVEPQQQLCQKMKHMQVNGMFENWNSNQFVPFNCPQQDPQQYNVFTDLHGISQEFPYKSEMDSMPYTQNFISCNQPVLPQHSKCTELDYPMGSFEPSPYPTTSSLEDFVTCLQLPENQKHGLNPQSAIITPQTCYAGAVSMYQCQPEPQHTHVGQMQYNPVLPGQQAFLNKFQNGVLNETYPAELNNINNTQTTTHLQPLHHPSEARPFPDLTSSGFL
Chain of Peroxisome proliferator-activated receptor gamma (Homo sapiens) (P37231 whole entry, looked up): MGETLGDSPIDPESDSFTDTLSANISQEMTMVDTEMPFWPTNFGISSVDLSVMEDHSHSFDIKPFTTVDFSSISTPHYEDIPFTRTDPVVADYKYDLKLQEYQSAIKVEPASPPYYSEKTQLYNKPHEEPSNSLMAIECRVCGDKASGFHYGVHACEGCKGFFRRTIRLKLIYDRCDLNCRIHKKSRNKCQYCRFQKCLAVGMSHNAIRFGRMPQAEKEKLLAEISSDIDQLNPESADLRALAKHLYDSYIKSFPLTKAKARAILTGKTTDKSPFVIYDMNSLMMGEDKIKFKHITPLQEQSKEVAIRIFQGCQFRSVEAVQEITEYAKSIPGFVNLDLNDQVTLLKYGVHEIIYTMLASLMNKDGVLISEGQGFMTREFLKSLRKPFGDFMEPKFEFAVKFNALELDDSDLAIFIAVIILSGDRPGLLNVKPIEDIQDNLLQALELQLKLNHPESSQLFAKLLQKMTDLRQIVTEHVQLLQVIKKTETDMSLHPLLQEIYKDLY

Turning to `CN(C)C(=O)NC1(c2ccccc2)CCN(CC[C@@]2(c3ccc(F)c(F)c3)CN(C(=O)c3ccccc3)CCO2)CC1`, the Potency result in assay [1], in assay [2], in [3], in assay [4], in assay [5] and in [6] was “inactive” each time. Also, the Potency entry in assay [7], in [8], in assay [9], in assay [10], in assay [11] and in assay [12] was “inactive” each time. Also, the Potency entry in assay [13] is “inactive”. In [14], the compound was called inactive.
On to `C=CC(=O)OCCOCCOCCOCCOC(=O)C=C`, for which the Potency in assay [1] was 13.8 µM (active) and 19.2 µM (active); in [5], 24.5 µM (active) and 27.1 µM (active); in assay [7] it was 34.8 µM (active); in assay [15] it was 54.4 µM (active). Besides, the Potency entry in assay [2], in assay [4], in assay [6], in assay [16] and in assay [13] was “inactive” in each case.
For the compound `CCCCc1ncc(/C=C(\Cc2cccs2)C(=O)O)n1Cc1ccc(C(=O)O)cc1`, the Potency result in assay [1], in [2], in [17], in assay [4], in assay [7] and in [15] was “inactive” throughout. In addition, the Potency entry in assay [18] and in assay [13] was “inactive” in each case. Moreover, in assay [14], the compound was called inactive.
For the compound `CCCCCCCCCc1ccc(OCCOCCO)cc1`, the Potency in [1] is 21.1 µM (active) and 22.8 µM (active); in [5], 1.62 µM (active); in [7], 23 µM (active); in assay [16] it was 20.5 µM (active). The Potency result in [2], in assay [19], in assay [6], in assay [9], in [12] and in assay [13] was “inactive” throughout. Moreover, in assay [20], the Potency entry was “inactive”. For the same compound, the result in assay [14] was inactive.
`C#Cc1cccc(Nc2ncnc3cc(OCCOC)c(OCCOC)cc23)c1`: the Potency entry in assay [1], in [3], in assay [4], in assay [6], in assay [7] and in [8] was “inactive” each time. Also, the Potency entry in assay [15], in [9], in assay [16], in assay [18], in assay [12] and in assay [13] was “inactive” in each case. For the same compound, the Potency in assay [2] was 2.66 µM (active).
On to `CCCCC/C=C\C/C=C\CCCCCCCC(=O)NC(C)c1ccccc1` (stereo not given), for which the Potency entry in [1], in assay [17], in assay [19], in assay [4], in assay [6] and in assay [7] was “inactive” each time. In addition, the Potency entry in assay [10] and in assay [13] was “inactive” each time. In addition, the Potency in [5] is 29.8 µM (active).
With `CC(=O)[O][Al][O]C(C)=O`, the Potency entry in [1], in assay [2], in assay [17], in assay [5], in assay [6] and in assay [7] was “inactive” in each case. Further, the Potency entry in assay [15], in [16], in assay [18] and in assay [13] was “inactive” in each case.
As to `COc1ccnc(CS(=O)c2nc3ccc(OC(F)F)cc3[nH]2)c1OC` (stereo not given), the Potency result in assay [1], in assay [17], in assay [19], in [3], in assay [4] and in [6] was “inactive” in each case. Also, the Potency result in assay [7], in assay [8], in [16], in assay [10], in assay [18] and in assay [13] was “inactive” throughout.
`CCc1c(C(=O)NN2CCCCC2)nn(-c2ccc(Cl)cc2Cl)c1-c1ccc(Br)cc1`: the Potency entry in [1], in assay [2], in assay [17] and in assay [7] was “inactive” each time. Besides, the figures for the Potency in assay [15] and in assay [18] were 12.3 µM (active) and 24.5 µM (active), respectively.
Turning to `CCC(CC)Nc1ccc(C)c(C)c1`, the Potency result in [1], in assay [17], in assay [19], in [3], in assay [4] and in [5] was “inactive” throughout. Besides, the Potency result in [6], in [7], in assay [15], in assay [16] and in assay [13] was “inactive” each time.
